From the supplement of paper PMC8728848
The full list was thinned out, with the strongest signals kept by preference.

Experiments:
Assay in all cases: glycan array binding signal (z-score within array); higher = stronger binding
Conditions in all cases: glycan notation: IUPAC condensed, linker removed
[1] = test system: Fuc(a1-2)[GalNAc(a1-4)]Gal(b1-4)GlcNAc
Method in brief: (§1)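 The binding signal is a Z-score computed within each array. Data were drawn from 3228 arrays in the Consortium for Functional Glycomics database, restricted to those with a known protein sequence. Scores were averaged over arrays of the same protein sequence at different concentrations or buffers, and over linkers, and negative values can be taken as non-binding.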

Fuc(a1-3)GlcNAc = test system: Fuc(a1-3)GlcNAc
Method in brief: as §1

[2] = test system: Fuc(a1-3)[Gal(b1-4)]Glc6S
Method in brief: as §1

[3] = test system: Fuc(a1-2)[GalNAc(a1-3)]Gal(b1-3)GlcNAc
Method in brief: as §1

[4] = test system: Fuc(a1-2)[GalNAc(a1-3)]Gal
Method in brief: as §1

[5] = test system: Fuc(a1-2)[Gal(a1-3)]Gal(b1-4)[Fuc(a1-3)]Glc
Method in brief: as §1

[6] = test system: Fuc(a1-2)[GalNAc(a1-3)]Gal(b1-3)GlcNAc(b1-2)Man(a1-3)[Fuc(a1-2)[GalNAc(a1-3)]Gal(b1-3)GlcNAc(b1-2)Man(a1-6)]Man(b1-4)GlcNAc(b1-4)[Fuc(a1-6)]GlcNAc
Method in brief: as §1

[7] = test system: Fuc(a1-2)[GalNAc(a1-3)]Gal(b1-4)GlcNAc(b1-2)Man(a1-3)[Fuc(a1-2)[GalNAc(a1-3)]Gal(b1-4)GlcNAc(b1-2)Man(a1-6)]Man(b1-4)GlcNAc(b1-4)[Fuc(a1-6)]GlcNAc
Method in brief: as §1

[8] = test system: Fuc(a1-2)[GalNAc(a1-3)]Gal(b1-4)GlcNAc
Method in brief: as §1

[9] = test system: Fuc(a1-2)[GalNAc(a1-3)]Gal(b1-4)[Fuc(a1-3)]GlcNAc(b1-3)GalNAc
Method in brief: as §1

[10] = test system: Fuc(a1-2)[GalNAc(a1-3)]Gal(b1-3)GlcNAc(b1-2)Man(a1-3)[Fuc(a1-2)[GalNAc(a1-3)]Gal(b1-3)GlcNAc(b1-2)Man(a1-6)]Man(b1-4)GlcNAc(b1-4)GlcNAc
Method in brief: as §1

[11] = test system: Fuc(a1-2)[GalNAc(a1-3)]Gal(b1-4)GlcNAc(b1-3)GalNAc
Method in brief: as §1

[12] = test system: Fuc(a1-2)[GalNAc(a1-3)]Gal(b1-4)GlcNAc(b1-6)GalNAc
Method in brief: as §1

[13] = test system: Fuc(a1-2)[GalNAc(a1-3)]Gal(b1-4)GlcNAc(b1-2)Man(a1-3)[Fuc(a1-2)[GalNAc(a1-3)]Gal(b1-4)GlcNAc(b1-2)Man(a1-6)]Man(b1-4)GlcNAc(b1-4)GlcNAc
Method in brief: as §1

[14] = test system: Fuc(a1-2)[Gal(a1-3)]Gal(b1-4)[Fuc(a1-3)]GlcNAc
Method in brief: as §1

[15] = test system: Fuc(a1-2)[GalNAc(a1-3)]Gal(b1-3)GalNAc(a1-3)[Fuc(a1-2)]Gal(b1-4)GlcNAc
Method in brief: as §1

[16] = test system: Fuc(a1-2)[Gal(a1-4)]Gal(b1-4)GlcNAc
Method in brief: as §1

[17] = test system: Fuc(a1-2)[GalNAc(a1-3)]Gal(b1-3)GalNAc(b1-3)Gal(a1-4)Gal(b1-4)Glc
Method in brief: as §1

[18] = test system: Fuc(a1-2)[GalNAc(a1-3)]Gal(b1-4)GlcNAc(b1-3)Gal(b1-4)GlcNAc
Method in brief: as §1

[19] = test system: Fuc(a1-2)[GalNAc(b1-3)]Gal
Method in brief: as §1

SpGH101 (Streptococcus pneumoniae), Q8DR60
glycan array binding signal (z-score) [1]: -0.12

BambL (Burhholderia ambifaria), Q0B4G1
glycan array binding signal (z-score) (Fuc(a1-3)GlcNAc): 7.79 | glycan array binding signal (z-score) [2]: -0.021

GspB (Streptococcus gordonii), Q939N5
glycan array binding signal (z-score) [3]: 0.192 | glycan array binding signal (z-score) [4]: -0.616

AgI/II Vhelical-GFP (Streptococcus mutans)
glycan array binding signal (z-score) [5]: -0.293 | glycan array binding signal (z-score) [6]: -0.218 | glycan array binding signal (z-score) [7]: -0.212 | glycan array binding signal (z-score) [8]: -0.146 | glycan array binding signal (z-score) [9]: 2.49 | glycan array binding signal (z-score) [1]: 2.31

LcI (Legionella pneumophila)
glycan array binding signal (z-score) [10]: -0.301 | glycan array binding signal (z-score) [6]: -0.427 | glycan array binding signal (z-score) [11]: 0.164 | glycan array binding signal (z-score) [12]: 2.06

Actinohivin (Actinomycete K97)
glycan array binding signal (z-score) [6]: 0.857 | glycan array binding signal (z-score) [13]: -0.143

AgI/IIC123-GFP (Streptococcus mutans)
glycan array binding signal (z-score) [14]: -0.047 | glycan array binding signal (z-score) [15]: -0.259 | glycan array binding signal (z-score) [7]: -0.549 | glycan array binding signal (z-score) [12]: 2.18 | glycan array binding signal (z-score) [9]: 4.84 | glycan array binding signal (z-score) [2]: -0.357

Epa22
glycan array binding signal (z-score) [5]: -0.341 | glycan array binding signal (z-score) [16]: 1.84 | glycan array binding signal (z-score) [17]: -0.54 | glycan array binding signal (z-score) [18]: 0.068

SiiE (Salmonella typhimurium), A0A0H3NVH0
glycan array binding signal (z-score) [14]: -0.019 | glycan array binding signal (z-score) [19]: 1 | glycan array binding signal (z-score) [2]: 1.25
